Only some compounds are listed: those with a hit (about 7.9% of all), similar ones and a draw of the others.
HCV inhibitor = qHTS Assay for Inhibitors of Hepatitis C Virus (HCV) | 3.4% of 340,000 active | Huh7.5.1 HCVcc-Cre infection, luciferase reporter, 44 h | Potency, µM (doses to about 41.8 µM), for inactives: top-dose activity change, negative = inhibition, hits mostly inhibitors | AID 651820, 2012; active = well fitted inhibition curve with a large enough effect; inconclusive = small, poorly fitted or top-dose-only effect, or another doubt; inactive = no such curve, though single readings can be large or run the other way; note: potency is the fitted concentration of half-maximal effect
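Reporter virus HCVcc-Cre (~0.5 moi) infects cells exposed to compound; seeding density 1,000 cells/well with 4 h settling beforehand. Luminescence, 15 sec read, taken 44 h post-infection following a 15 min RT substrate incubation.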
FMDV antiviral = High Throughput Screening for Foot and Mouth Disease Virus Antivirals | AID 1159524, 2015 | FMDV antiviral cell-based qHTS | Potency, µM (highest dose often 57.9 µM), without a hit: at the top dose activity change, negative = inhibition, most hits filed as inhibitors | 1.2% of 410,000 active; calls by dose curve; tested in HEK293T cells; note: read-out not given here; potency is the fitted concentration of half-maximal effect; nearly all actives have a fitted effect of over 45% in size
Lassa entry inh = qHTS for Inhibitors of binding or entry into cells for Lassa Virus; Lassa virus pseudotype entry inhibition, cell reporter; Potency, µM (titrated, usually from 37.9 µM), for inactives: at the highest dose activity change, negative = inhibition, actives largely listed as inhibitors; 1.2% of 300,000 active; AID 540256, 2011; calls by dose curve; tested in HEK293 cells; note: potency is the fitted concentration of half-maximal effect; nearly all actives have a fitted effect of over 50% in size
Marburg entry inh = qHTS for inhibitors of binding or entry into cells for Marburg Virus; 1.8% of 300,000 active; Marburg virus pseudotyped entry inhibition, cell reporter; Potency, µM (top dose mostly 37.8 µM), without a hit: at the top dose activity change, negative = inhibition, hits mostly inhibitors; AID 540276, 2011; calls by dose curve; tested in HEK293 cells; note: potency is the fitted concentration of half-maximal effect
HCMV antiviral = qHTS Assay for inhibitors of the human cytomegalovirus (HCMV); HFF cells, HCMV-luciferase reporter, 72 h; active compounds read low; activity change, negative = inhibition, % at 57.5 µM; 4.5% of 410,000 active; AID 1259415, 2018; in the data active = activity change below about -60%; inconclusive = no clear call, values can overlap the other calls; inactive = above about -39%
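HFF cells seeded 16 h at 37C, treated with compounds, infected with luciferase-reporter HCMV at MOI 1 PFU/cell; luciferase read at 72 h post infection, normalized to buffer-only and Salinomycin controls.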
* = called active by the depositor; ? = inconclusive; / = no result shown; + = active, no number; [ ] = another dose, or the depositor's remark. % is set by controls: 0 for no effect and ±100 for the full control effect.

SMILES	HCV inhibitor	FMDV antiviral	Lassa entry inh	Marburg entry inh	HCMV antiviral
COc1ccccc1N1CCN(Cc2cc(C)c(C)cc2O)CC1	?	?	-7%	?	-20
COc1ccccc1CCC(=O)N(Cc1ccccc1)c1c(N)n(Cc2ccccc2)c(=O)[nH]c1=O	1.1µM*	-29%	?	-24%	-3
O=C(c1cnccn1)N1CCC2(CCCN(c3ccncc3)C2)CC1	/	-14%	/	/	/
NC(=O)CSc1nc2scc(-c3ccco3)c2c(=O)n1-c1ccccc1	?	?	-4%	-9%	-9
CCc1ccc(CNC(=O)C2CCCN(c3nn4cc(-c5ccc(F)cc5)nc4s3)C2)cc1 (configuration not stated)	/	?	19%[46.1 µM]	/	+
CCOC(=O)c1cnc(SCCN2CCOCC2)nc1N	6%	25%	-6%	?	-29
NC(=O)c1ccc(-n2nnnc2SCC(=O)c2ccc(O)c(O)c2)cc1	25%	-15%	14%	10%[46.1 µM]	-100*
COc1ccc(Nc2ncnc3ccc(C)cc23)cc1	-6%	15%	/	/	-72*
COc1cccc(-c2ccc(O)c(CNCc3cccc4ccccc34)c2)n1	/	-5%	/	/	/
CC(C)n1cnc2c(Nc3cccc(Cl)c3)nc(NCCCO)nc21	11µM*	23%	/	/	93
CCN(CC)CCNC(=O)c1ccc(NC(=O)c2cn(-c3ccc(F)cc3)nc2-c2cccc(OC)c2)cc1	?	11%	?	?	-66*
CN(c1ccc(OCC(=O)Nc2ccc3[nH]c(=O)[nH]c3c2)cc1)S(=O)(=O)c1ccc(Cl)cc1	-7%	-8%	23µM*	?	-1
CCCn1c(C)cc(C(=O)Cn2nnc3ccccc3c2=O)c1C	24%	0%	?	14µM*	103
O=C(CSC1=Nc2ccccc2N=C(c2ccc(F)cc2)C1)NCc1ccccc1	/	-17%	1%[46.1 µM]	/	20
O=C1NC(=S)N/C1=C\C=C\c1ccccc1	7%	40%	/	/	31
CC1CCCC(C)N1C(=O)c1ccccc1Nc1ccc(SC(F)F)cc1 (configuration not stated)	2.8µM*	-27%	?	12µM*	-20
Cn1cc([N+](=O)[O-])c(C(=O)Nc2ccn(C34CC5CC(CC(C5)C3)C4)n2)n1	2%	-17%	9%	?	-95*
Cc1noc(C)c1COC(=O)c1cc2c3ccccc3n(C)c2s1	11µM*	-18%	?	-28%	17
CCCN(CC)c1ncnc2[nH]ncc12	0%	-9%	9%	?	-65*
Cc1ccc(-n2cccn2)c(CN2CCCC(C(=O)c3ccc4c(c3)OCO4)C2)c1 (configuration not stated)	?	-23%	?	10µM*	-73*
Cc1noc(C)c1COC(=O)c1ccc2c(c1)OCCO2	-1%	-6%	13%	3%	-7
O=C(CC[C@H]1O[C@@H](n2ccc(=O)[nH]c2=O)[C@H](O)[C@@H]1O)NCC1CCCO1 (some centres not stated)	/	-6%	/	/	7
CCNC(=S)N1CCN(c2nc(-c3cccc(OC)c3)cs2)CC1	?	-14%	/	/	-40
CCc1nc2ccccc2nc1N1CCN(S(=O)(=O)c2ccc(Cl)cc2)CC1	-23%	?	?	11µM*	0
CC1CCN(c2cc(N3CCN(C(=O)c4ccc(F)c(F)c4)CC3)c([N+](=O)[O-])cc2F)CC1	?	-1%	?	?	?
SMILES	HCV inhibitor	FMDV antiviral	Lassa entry inh	Marburg entry inh	HCMV antiviral
Cc1c(CNCC(C)c2ccccc2)c(C(=O)O)c(C)n1Cc1ccccc1 (configuration not stated)	4%	-4%	-6%[46.1 µM]	-1%[46.1 µM]	-36
CCC1CN(CCNC(=O)c2ccc3c(c2)OCO3)Cc2cc(OC)ccc2O1 (configuration not stated)	/	47%	/	/	/
Cc1nn(Cc2ccccc2)c(C)c1NC(=O)c1noc2c1CCc1ccccc1-2	?	?	/	5%	/
CCOC(=O)c1c(C)[nH]c(CCC(=O)NCCCN2CCN(c3ccc(F)cc3)CC2)c1C	/	?	16%[46.1 µM]	/	-33
CC(C)S(=O)(=O)c1ccc(C(=O)Nc2ccc(F)cc2F)cn1	-3%	0%	-14%	?	-10
Cc1cc(C)cc(Nc2sc(C(=O)c3ccccc3)c(N)c2S(=O)(=O)c2ccccc2)c1	/	-35%	?	/	20

Screens (PubChem)
